According to PubChem BioAssay AID624202 (National Center for Advancing Translational Sciences (NCATS), 2012):
Among all 380,000 compounds or so, about 4,000 (1.1%) were called active. Roughly 3% stayed inconclusive and do not appear here. For the sample, actives were picked, then their nearest neighbours and some compounds at random. Values without a mark were called inactive. The call rests on the fitted dose curve; in most records, active means well fitted activation curve with a large enough effect; inconclusive means small, poorly fitted or top-dose-only effect; inactive means no such curve, though single readings can be large or run the other way.
Potency means the concentration at half of the fitted maximal effect.

Assay: qHTS Assay to Identify Small Molecule Activators of BRCA1 Expression; further: nearly all actives have a fitted effect of over 80% in size
Conditions: MCF7-BRCA1-FFLuc reporter, luminescence, 48 h; series mostly up to 46.1 µM; activation: at the top concentration
Outline: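 Reporter cells (MCF7, BRCA1 promoter-firefly luciferase) received library compounds across a concentration series for 48 h. End-point luminescence was measured and concentration-effect curves derived after normalization.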
In the case of `CC(=O)c1cc2c(cc1N)OCO2`, the “activation” value is reported as 16.3%. With `Cc1ccc(NC(=O)Nc2cccnc2)cc1` the Potency was 12.6 µM (active). In the case of `O=C(NC1CCCCC1)c1ccc2c(c1)N(Cc1ccc(Cl)cc1)C(=O)c1ccccc1S2=O` (configuration not stated), the “activation” value is reported as -29.4%. In the case of `COc1ccccc1CNS(=O)(=O)c1cc(Br)cc2c1N(C(C)=O)C(C)C2` (configuration not stated), the “activation” value is reported as -12.5%. With `O=C(Nc1ccc2c(c1)OCCO2)C1CCCC1` the “activation” value was 51.4%. In the case of `Cc1ccccc1NC(=O)Cn1c(=O)n(CCc2ccccc2)c(=O)c2ccccc21`, the “activation” value is reported as -32.7%. For `Cc1ccc(-c2nn3c(=O)cc(CN4CCN(C(=O)Nc5cccc(C(F)(F)F)c5)CC4)nc3s2)cc1`, the “activation” value was 0.612%. With `CCOC(=O)c1c(-c2ccc(OC)cc2)oc2ccc(OCc3ccc(C(=O)OC)cc3)cc12` the “activation” value was 11.6%. For `O=C(NCCCn1ccnc1)c1cc2c(s1)CCCC2`, the “activation” value was 0.602%. For `S=C(Nc1ccc2c(c1)OCO2)N1CCCC1`, the “activation” value was 56.2%. In the case of `COc1cccc(CNCc2c(C(=O)O)n(Cc3ccc(C)cc3)c3cc(C)ccc23)c1OC`, the “activation” value is reported as 4.07%. With `CCCCSc1nnc(-c2ccc(C)cc2)o1` the Potency was 1.78 µM (active). In the case of `O=C(C1CC1)N1CCc2cc(Br)cc(S(=O)(=O)N3CCN(c4ccccc4F)CC3)c21`, the “activation” value is reported as -3.63%. With `NS(=O)(=O)c1ccc(Nc2nc(-c3ccccc3)cs2)cc1` the Potency was 7.08 µM (active). For `CCc1ccc(NC(=O)Cn2ncn3c(cc4ccccc43)c2=O)cc1`, the “activation” value was -0.0009%. With `COc1cc(OC)c(C2C=C(C(=O)O)Nc3ncnn32)cc1OC` (configuration not stated) the “activation” value was 10.8%. In the case of `Fc1ccccc1COc1cccc2cccnc12`, the Potency is reported as 7.94 µM (active). For `COc1ccc(-n2c(C)nc3c(cnn3-c3ccc(F)cc3)c2=O)cc1`, the “activation” value was -6.83%. With `O=C(c1[nH]ncc1-c1ccc(Cl)cc1)C1CO1` (configuration not stated) the “activation” value was -20%. In the case of `Cc1ccccc1CNC(=O)c1ccc(NC(=O)N2CCCCc3ccccc32)cc1`, the “activation” value is reported as 0%. With `COc1ccc2c(c1OC)C(=O)N(c1ccc(O)cc1)C2` the Potency was 4.47 µM (active). With `C[N+]1(CC(=O)c2cccs2)CCOCC1` the “activation” value was 2.95%. With `Cc1ccc(C(=O)NNC(=O)c2ccc3c(c2)OCCO3)cc1` the Potency was 6.31 µM (active). With `O=S(=O)(NCCOc1cccc2cccnc12)c1ccc(F)cc1` the “activation” value was 9%. In the case of `CC(C)c1ccc(OCC(O)CN2CCN(c3ccccn3)CC2)cc1` (configuration not stated), the “activation” value is reported as 2.11%. For `CC1(C)Cc2ccccc2-c2c[nH]c(=O)n21`, the “activation” value was 7.61%. For `O=C(Nc1ccc([N+](=O)[O-])cc1)C1CC12CCC2` (configuration not stated), the “activation” value was 62%. For `CCSc1ccccc1C(=O)Nc1ccc2c(c1)OCO2`, the Potency was 11.2 µM (active). In the case of `CC1(C)CC(=O)c2cc(C(=O)NCc3ccccc3)c(=O)[nH]c2C1`, the “activation” value is reported as 0%. For `Cc1cccc(NC(=O)Cn2c(=O)n(CCC(C)C)c(=O)c3cccnc32)c1`, the “activation” value was -3.64%. In the case of `Cc1ccc(C)c(N2CCN(C(=O)CCc3c(C)nc4c(c3C)c(=O)n(C)c(=O)n4C)CC2)c1`, the “activation” value is reported as -8.22%. In the case of `Cc1cc(NC(=O)CC(C)C)cc(-c2nc3ncccc3o2)c1O`, the “activation” value is reported as -5.81%. In the case of `COc1ccc(OCc2n[nH]c(=S)n2N)cc1`, the “activation” value is reported as 2.71%. In the case of `CSc1ccc(CNC(=O)c2ccc(NC(=O)C3=CSCCO3)cc2)cc1`, the “activation” value is reported as -7.67%. In the case of `S=C(Nc1ccc(Br)cc1)NC1CCN(Cc2ccccc2)CC1`, the “activation” value is reported as 5.12%. For `N#Cc1ccccc1NC(=O)c1cccc(COc2ccc(Cl)cc2Cl)c1`, the “activation” value was -15.9%. In the case of `CC(C)c1ccc(NC(=O)Cn2ncc3ccccc32)cc1`, the Potency is reported as 10 µM (active). For `COc1ccc(CNc2nc(-c3ccc(Cl)cc3)cc(C(F)(F)F)n2)cc1`, the “activation” value was -6.97%. With `COC(=O)[C@@H](NC(=O)NCc1cccc(OC)c1)C(C)C` the “activation” value was 4.02%. In the case of `Cc1ccc(/C=N/NC(=S)NC2CCCCC2)o1`, the Potency is reported as 4.47 µM (active). In the case of `CCc1ccccc1OCC(=O)Nc1ccc2c(c1)OCCO2`, the “activation” value is reported as 94.9%. For `Cc1cc(C)cc(NC(=O)CSc2ccccc2)c1`, the “activation” value was 65%. For `CN(C)c1ccc(C=Nc2ccc(/C=C/c3ccnc4ccccc34)cc2)cc1`, the “activation” value was 8.08%. In the case of `COc1ccc(NC(=O)Cn2c(=O)cc(C)c3c(C)nn(-c4cccc(Cl)c4C)c32)cc1OC`, the “activation” value is reported as 6.76%. For `Cc1ccc2nc(-c3cccc(Br)c3)cc(C(=O)Nn3cnnc3)c2c1`, the Potency was 10 µM (active). With `Cc1oc2ncn(CC(C)C)c(=O)c2c1C(=O)N1CCN(c2ccccc2F)CC1` the “activation” value was 0%. With `COCCN(C(=O)C(C)C)c1nnc(-c2ccc(C(C)(C)C)cc2)s1` the “activation” value was 11.9%. With `COc1ccc(C2CC(c3ccccc3)=NN2C(=O)c2ccc(Cl)c([N+](=O)[O-])c2)cc1` (configuration not stated) the “activation” value was -88.3%. For `Cc1cc2ccccc2n1CCNC(=O)c1ccc(F)cc1`, the “activation” value was -31.6%. With `COc1ccc2cc(CNc3ccc(OC)c(OC)c3)c(=O)n(CC(=O)Nc3ccccc3F)c2c1` the “activation” value was 6.1%. For `CCOc1cc(NC(=O)Nc2ccccc2)c(OCC)cc1NC(=O)CC`, the “activation” value was -19.8%. For `O=C(COc1ccccc1)OCc1cc(=O)n2nc(-c3cccs3)sc2n1`, the “activation” value was 0%.
